Data on three compounds can be found in PubChem BioAssay AID651871 (Sanford-Burnham Center for Chemical Genomics, 2012).

Several values for one entry are separate records, joined by “and”; a condition that tells them apart may be missing. Identical values can stand only once.

In this test the test system is H9c2. Kind of test: cardiomyocyte survival under oxidative or metabolic stress – cell-based, panel, H9c2 and HL-1, ATP luminescence, set 2, SAR follow-up (AID 651871).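 Note: cells exposed to stressor for 2 h before ATP readout; reference of the scale not given here.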 To be noted: H9c2/HL-1 cardiomyocytes, 2-deoxyglucose stress, with 2-deoxyglucose, run 4, at 79 µM (top of the series).
Consider `COc1ccc2nc(-c3cc(OC)c(OC)c(OC)c3)cc(C(=O)NCC(=O)Nc3ccc(C(C)=O)cc3)c2c1`, for which the activity (protection/inhibition) was found to be 80.7%. The result for `CCOC(=O)c1cccc(NC(=O)CNC(=O)c2cc(-c3cc(OC)c(OC)c(OC)c3)nc3ccccc23)c1` reads 87.2%; that for `COc1ccc2c(c1OC)C(=O)N1c3ccccc3C(=O)N(Cc3cccc(Cl)c3Cl)C21` (stereo not drawn), 57.7% and -8.42%.
